Experimental findings from PMC3218832 are described below.

Holding throughout (assay): protein binding microarray; high values mean tight binding
What all share (conditions): dsDNA, one strand shown

Test [1] concerns the target RELARELA (p65 homodimer) (Homo sapiens, UniProt Q04206 1-307).
Test [2] has as its target p50p50 homodimer (Homo sapiens, UniProt P19838 7-356).
The target in test [3] is T1, p52p52 homodimer (Homo sapiens, UniProt Q00653 4-332).
T1 sequence: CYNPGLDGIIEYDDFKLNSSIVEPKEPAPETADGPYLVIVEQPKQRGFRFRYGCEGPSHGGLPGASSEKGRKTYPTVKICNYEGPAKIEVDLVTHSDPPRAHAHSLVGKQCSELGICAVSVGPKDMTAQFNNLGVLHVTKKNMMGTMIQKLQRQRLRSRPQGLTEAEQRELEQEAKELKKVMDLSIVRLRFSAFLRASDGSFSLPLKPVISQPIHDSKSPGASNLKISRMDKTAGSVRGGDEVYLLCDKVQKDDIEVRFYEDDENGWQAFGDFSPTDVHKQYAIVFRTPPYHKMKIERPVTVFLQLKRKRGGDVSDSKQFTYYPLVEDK

Test [4] deals with RELA (p65) subunit of heterodimer;p50 subunit (Homo sapiens;Homo sapiens, UniProt Q04206;P19838 1-307;7-356).
Test [5] deals with RELA (p65) subunit of heterodimer;p52 subunit (Homo sapiens;Homo sapiens, UniProt Q04206;Q00653 1-307;4-332).
Test [6] has as its target RELB subunit;p50 subunit (Homo sapiens;Homo sapiens, UniProt Q01201;P19838 120-401;7-356).
Test [7] concerns the target T2, RELB subunit;p52 subunit (Homo sapiens;Homo sapiens, UniProt Q01201;Q00653 120-401;4-332).
T2 sequence 1: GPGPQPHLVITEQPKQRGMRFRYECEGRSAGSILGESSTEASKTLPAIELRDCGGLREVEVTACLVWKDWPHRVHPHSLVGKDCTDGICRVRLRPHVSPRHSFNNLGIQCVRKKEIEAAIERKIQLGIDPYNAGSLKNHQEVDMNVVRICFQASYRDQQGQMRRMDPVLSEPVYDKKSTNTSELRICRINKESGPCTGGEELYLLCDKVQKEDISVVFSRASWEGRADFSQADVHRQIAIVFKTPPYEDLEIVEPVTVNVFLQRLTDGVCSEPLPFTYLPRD
T2 sequence 2: T1 sequence

The target in test [8] is C-Rel subunit;p50 subunit (Homo sapiens;Homo sapiens, UniProt Q04864;P19838 1-285;7-356).
Test [9] deals with T3, C-Rel subunit;p52 subunit (Homo sapiens;Homo sapiens, UniProt Q04864;Q00653 1-285;4-332).
T3 sequence 1: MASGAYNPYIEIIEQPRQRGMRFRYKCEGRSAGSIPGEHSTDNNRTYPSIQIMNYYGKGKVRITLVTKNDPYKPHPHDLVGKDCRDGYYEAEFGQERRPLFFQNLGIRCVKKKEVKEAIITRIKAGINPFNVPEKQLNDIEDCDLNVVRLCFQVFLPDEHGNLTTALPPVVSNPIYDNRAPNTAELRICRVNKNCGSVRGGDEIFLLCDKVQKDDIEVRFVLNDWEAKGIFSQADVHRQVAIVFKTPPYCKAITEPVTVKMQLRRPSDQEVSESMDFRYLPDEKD
T3 sequence 2: T1 sequence

p50p50 homodimer, sequence (P19838 7-356): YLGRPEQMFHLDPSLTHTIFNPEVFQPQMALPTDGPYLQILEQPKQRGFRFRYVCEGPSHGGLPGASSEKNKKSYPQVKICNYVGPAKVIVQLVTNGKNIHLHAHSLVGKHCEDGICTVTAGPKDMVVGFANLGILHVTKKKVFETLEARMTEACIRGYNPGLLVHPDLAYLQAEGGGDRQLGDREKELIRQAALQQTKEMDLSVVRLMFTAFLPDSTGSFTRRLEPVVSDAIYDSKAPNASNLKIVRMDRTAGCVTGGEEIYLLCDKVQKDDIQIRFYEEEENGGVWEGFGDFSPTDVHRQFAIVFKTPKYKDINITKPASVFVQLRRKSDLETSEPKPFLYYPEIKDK
RELARELA (p65 homodimer), sequence (Q04206 1-307): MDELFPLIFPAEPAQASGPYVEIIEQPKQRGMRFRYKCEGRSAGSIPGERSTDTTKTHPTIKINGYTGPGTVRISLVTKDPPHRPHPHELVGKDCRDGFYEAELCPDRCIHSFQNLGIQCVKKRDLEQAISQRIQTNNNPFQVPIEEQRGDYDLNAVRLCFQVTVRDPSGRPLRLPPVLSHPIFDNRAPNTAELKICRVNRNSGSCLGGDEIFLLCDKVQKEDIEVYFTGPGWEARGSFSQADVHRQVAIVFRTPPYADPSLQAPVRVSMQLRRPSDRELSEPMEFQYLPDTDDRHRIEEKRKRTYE
RELA (p65) subunit of heterodimer;p50 subunit, sequence (Q04206 1-307, chain 1 of 2): as the sequence (Q04206 1-307) above
RELA (p65) subunit of heterodimer;p50 subunit, sequence (P19838 7-356, chain 2 of 2): as the sequence (P19838 7-356) above

Take GGAAGCCTCCC: the binding signal in test [1] is -0.446 z-score; in test [2], -1.14 z-score; in test [3], -0.595 z-score; in test [4] it was -0.524 z-score; in [5], -0.721 z-score; in test [6] it was -0.789 z-score. The binding signal in [7] is -0.717 z-score; in test [8], -0.888 z-score; in test [9], -0.726 z-score.
Turning to GAGGTGACCCC, the binding signal in test [1] is -0.476 z-score; in [2] it was -0.386 z-score; in [3], -0.328 z-score; in test [4] it was -0.534 z-score; in [5] it was -0.428 z-score; in [6], -0.385 z-score. The binding signal in test [7] is -0.19 z-score; in [8] it was -0.788 z-score; in test [9], -0.26 z-score.
As to GGAATGCCCCC, the binding signal in test [1] was 2.8 z-score; in test [2], 1.02 z-score; in [3] it was 1.8 z-score; in test [4], 2.08 z-score; in test [5], 2.18 z-score; in test [6], 1.13 z-score. Also, the figures for the binding signal in [7], in [8] and in [9] were 1.75 z-score, 1.61 z-score and 2.48 z-score, respectively.
For the sequence AAGGATATCCT, the binding signal was -0.125 z-score in test [1]; -1.04 z-score in test [2]; -0.548 z-score in test [3]; -0.853 z-score in test [4]; -0.906 z-score in test [5]; -0.945 z-score in test [6]. The binding signal was -0.859 z-score in [7], -1.41 z-score in test [8] and -0.843 z-score in test [9].
For the sequence AAGTGGGTCCC, the binding signal is -0.651 z-score in test [1]; -0.324 z-score in test [2]; -0.0356 z-score in test [3]; -0.468 z-score in test [4]; -0.433 z-score in [5]; -0.00499 z-score in [6]. Also, the binding signal in [7] is -0.124 z-score; in test [8], -0.493 z-score; in [9], -0.609 z-score.
On to AAGAATGTCCC, for which the binding signal in [1] worked out at 1.27 z-score; in [2] it was 0.914 z-score; in [3] it was 0.691 z-score; in test [4] it was 0.927 z-score; in [5], 0.625 z-score; in test [6], 0.695 z-score. The binding signal in test [7] is 0.54 z-score; in test [8], 0.518 z-score; in test [9] it was 0.463 z-score.
CGATAGCTCCT: the binding signal in [1] is -0.609 z-score; in test [2], -1.63 z-score; in test [3] it was -0.796 z-score; in test [4], -1.07 z-score; in test [5], -1.04 z-score; in test [6], -1.34 z-score. The values for the binding signal in [7], in test [8] and in test [9] were -1 z-score, -1.65 z-score and -1.09 z-score, respectively.
Take GAATAGGTCCT: the binding signal in test [1] was -0.471 z-score; in [2], -1.25 z-score; in [3] it was -0.387 z-score; in test [4], -1.08 z-score; in [5], -0.8 z-score; in [6], -0.766 z-score. The binding signal in test [7] was -0.501 z-score; in test [8], -1.35 z-score; in test [9], -0.527 z-score.
Turning to AGAAAATCCCT, the binding signal in [1] worked out at 1.08 z-score; in [2], 1.27 z-score; in test [3], 1.8 z-score; in [4], 1.28 z-score; in test [5] it was 1.37 z-score; in [6] it was 1.49 z-score. The binding signal in test [7] was determined as 1.61 z-score; in test [8], 1.12 z-score; in test [9], 1.62 z-score.
For CGGTGTACCCT, the binding signal in test [1] was -0.287 z-score; in test [2] it was -0.0219 z-score; in [3] it was 0.0503 z-score; in [4], -0.317 z-score; in test [5], -0.282 z-score; in test [6], -0.0463 z-score. Further, the binding signal in test [7] is -0.155 z-score; in test [8] it was -0.172 z-score; in [9] it was -0.317 z-score.
As to AAATGTGCCCC, the binding signal in [1] is 0.655 z-score; in test [2], -0.0191 z-score; in [3], 0.195 z-score; in [4], 0.499 z-score; in test [5], 0.0761 z-score; in test [6] it was 0.0211 z-score. For the same sequence, the binding signal was found to be 0.23 z-score in test [7], 0.81 z-score in test [8] and 0.211 z-score in test [9].
As to CGGGTTACCCT, the binding signal in [1] was 0.242 z-score; in test [2], -0.264 z-score; in test [3], -0.0855 z-score; in [4], -0.112 z-score; in test [5], -0.124 z-score; in test [6] it was 0.063 z-score. Further, the binding signal was -0.22 z-score in [7], -0.0809 z-score in test [8] and -0.0258 z-score in test [9].
On to CGATTAATCCC, for which the binding signal in [1] was 0.0967 z-score; in test [2] it was -0.315 z-score; in test [3], -0.0861 z-score; in test [4], -0.0553 z-score; in test [5] it was -0.137 z-score; in [6] it was 0.0473 z-score. The binding signal in test [7] is -0.161 z-score; in [8], -0.0218 z-score; in test [9] it was -0.299 z-score.
Take GGATAATCCCC: the binding signal in test [1] was found to be 1.81 z-score; in [2], 1.26 z-score; in [3], 2.24 z-score; in [4] it was 2.07 z-score; in test [5] it was 1.79 z-score; in [6], 1.79 z-score. The binding signal in test [7] was 1.9 z-score; in [8], 1.51 z-score; in test [9] it was 1.45 z-score.
AGATGCGCCCT: the binding signal was -0.621 z-score in test [1]; -1.13 z-score in test [2]; -0.603 z-score in [3]; -0.768 z-score in [4]; -0.721 z-score in test [5]; -1.01 z-score in test [6]. In addition, the results for the binding signal in test [7], in test [8] and in test [9] were -0.804 z-score, -1.47 z-score and -0.758 z-score, respectively.
